Data: PubChem BioAssay (NCATS)
Records with an inconclusive call do not appear. Calls of active or inactive are those of the source. Calls come from the whole dose curve; as a rule, active = well fitted curve in the direction sought with a large enough effect; inconclusive = small, poorly fitted or top-dose-only effect, or another doubt; inactive = no such curve, though single readings can be large; an effect the other way counts as inactive or inconclusive.

Key:
[1] = target: Cytochrome P450 3A4 (Homo sapiens) (UniProt P08684); assay: qHTS Assay for Activators of Cytochrome P450 3A4 (AID 885); note: nearly all actives have a fitted effect of over 65% in size; note: potency is the fitted concentration of half-maximal effect
Chain of Cytochrome P450 3A4 (Homo sapiens) (P08684 whole entry, looked up): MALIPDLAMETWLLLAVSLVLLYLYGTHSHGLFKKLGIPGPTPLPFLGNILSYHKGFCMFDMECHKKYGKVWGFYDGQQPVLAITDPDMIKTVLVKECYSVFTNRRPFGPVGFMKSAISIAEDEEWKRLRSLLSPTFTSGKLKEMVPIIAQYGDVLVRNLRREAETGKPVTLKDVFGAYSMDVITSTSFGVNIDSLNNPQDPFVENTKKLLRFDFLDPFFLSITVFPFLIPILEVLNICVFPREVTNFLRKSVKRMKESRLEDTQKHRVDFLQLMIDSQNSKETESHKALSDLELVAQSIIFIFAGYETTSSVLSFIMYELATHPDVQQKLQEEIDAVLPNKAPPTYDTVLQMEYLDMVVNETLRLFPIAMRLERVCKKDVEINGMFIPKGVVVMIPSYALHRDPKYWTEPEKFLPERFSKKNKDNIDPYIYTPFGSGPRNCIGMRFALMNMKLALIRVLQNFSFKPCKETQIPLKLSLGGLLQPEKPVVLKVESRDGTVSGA
Procedure, shortened: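 Luminescent readout of luciferin formed from 25 uM Luciferin-PPXE (KM level) by 20 nM CYP3A4 in 200 mM KPO4, with 60 min NADPH-driven reaction at room temperature after 10 min compound exposure. Ketoconazole (57 uM) defined 100% inhibition.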

[2] = S16 Schwann cell viability assay (CellTiter-Glo assay) (AID 624031);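 note: cellular ATP luminescence as a viability measure; nearly all actives have a fitted effect of over 70% in size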
Procedure, shortened: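 Native S16 Schwann cells (rat), serum-containing medium, overnight attachment then 24 h drug exposure at 37 °C/5% CO2. CellTiter-Glo ATP signal; normalized to cell-free and vehicle wells.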

ATS189 = assay: qHTS profiling for inhibitors of Plasmodium falciparum proliferation (AID 504749); note: nearly all actives have a fitted effect of over 60% in size; note: potency is the fitted concentration of half-maximal effect; settings: P. falciparum in erythrocytes, SYBR Green DNA, 72 h; series mostly up to 12.8 µM
Procedure, shortened: (§1)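 SYBR Green fluorescence of parasite DNA, read after lysis and overnight dark incubation, measured growth over 72 h in erythrocyte culture at 0.3% parasitemia and 2.5% hematocrit. Data normalised to DMSO and 0.29 uM artemisinin, with plate-drift correction.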

ATS95 = assay: as above; settings: P. falciparum in erythrocytes, SYBR Green DNA, 72 h; series mostly up to 12.8 µM
Procedure, shortened: as §1

C2A = assay: as above; settings: P. falciparum in erythrocytes, SYBR Green DNA, 72 h; series mostly up to 12.8 µM
Procedure, shortened: as §1

CP185 = assay: as above; settings: P. falciparum in erythrocytes, SYBR Green DNA, 72 h; series mostly up to 12.8 µM
Procedure, shortened: as §1

CP211 = assay: as above; settings: P. falciparum in erythrocytes, SYBR Green DNA, 72 h; series mostly up to 12.8 µM
Procedure, shortened: as §1

CP215 = assay: as above; settings: P. falciparum in erythrocytes, SYBR Green DNA, 72 h; series mostly up to 28.7 µM
Procedure, shortened: as §1

CP217 = assay: as above; settings: P. falciparum in erythrocytes, SYBR Green DNA, 72 h; series mostly up to 12.8 µM
Procedure, shortened: as §1

CP237 = assay: as above; settings: P. falciparum in erythrocytes, SYBR Green DNA, 72 h; series mostly up to 12.8 µM
Procedure, shortened: as §1

CP252 = assay: as above; settings: P. falciparum in erythrocytes, SYBR Green DNA, 72 h; series mostly up to 12.8 µM
Procedure, shortened: as §1

CP305 = assay: as above; settings: P. falciparum in erythrocytes, SYBR Green DNA, 72 h; series mostly up to 12.8 µM
Procedure, shortened: as §1

CP335 = assay: as above; settings: P. falciparum in erythrocytes, SYBR Green DNA, 72 h; series mostly up to 12.8 µM
Procedure, shortened: as §1

DIV30 = assay: as above; settings: P. falciparum in erythrocytes, SYBR Green DNA, 72 h; series mostly up to 12.8 µM
Procedure, shortened: as §1

ECU = assay: as above; settings: P. falciparum in erythrocytes, SYBR Green DNA, 72 h; series mostly up to 12.8 µM
Procedure, shortened: as §1

HB3 = assay: as above; settings: P. falciparum in erythrocytes, SYBR Green DNA, 72 h; series mostly up to 12.8 µM
Procedure, shortened: as §1

P93_24 = assay: as above; settings: P. falciparum in erythrocytes, SYBR Green DNA, 72 h; series mostly up to 12.8 µM
Procedure, shortened: as §1

TAB113 = assay: as above; settings: P. falciparum in erythrocytes, SYBR Green DNA, 72 h; series mostly up to 12.8 µM
Procedure, shortened: as §1

[3] = qHTS Assay for Identification of Small Molecule Agonists for Thrombopoietin (TPO) Signaling Pathway (AID 917)
Procedure, shortened: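 Stimulation at the TPO EC50 (26 pM final) was used to detect activators. Ba/F3 mouse cells bearing human TPO receptor and a luciferase reporter under the Glycoprotein IIb promoter were exposed to compounds for 24 hrs at 37 C.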

7G8 = assay: qHTS profiling for inhibitors of Plasmodium falciparum proliferation (AID 504749); note: nearly all actives have a fitted effect of over 60% in size; note: potency is the fitted concentration of half-maximal effect; settings: P. falciparum in erythrocytes, SYBR Green DNA, 72 h; series mostly up to 12.8 µM
Procedure, shortened: as §1

Measured: Potency

FC(F)(F)c1cc(CN2CC[C@@]3(CCCNC3)C2)cc(C(F)(F)F)c1
inactive: [1]

N#Cc1ccccc1-c1cncnc1NCc1cccnc1
inactive: [1]

Cc1nc2cnc(N(C)C)nc2n(Cc2cccs2)c1=O
inactive: [1]

Cc1ccccc1-c1cncnc1NCCN1CCOCC1
inactive: [1]

CN1CCN(c2ncc3ncc(=O)n(Cc4cccs4)c3n2)CC1
inactive: [1]

Cc1noc(C)c1C(=O)N1CCC[C@@]2(CCN(Cc3cc(C(F)(F)F)cc(C(F)(F)F)c3)C2)C1
inactive: [1]

COc1ccccc1-c1nccc(NCc2cccc(C)c2)n1
inactive: [1]

O=C(c1cnccn1)N1CCC2(CCCN(c3cccc(-c4ccccc4)c3)C2)CC1
inactive: [1]

O=C(Nc1cccc(F)c1)N1CCCC2(CCN(C(=O)c3cc(C(F)(F)F)cc(C(F)(F)F)c3)CC2)C1
inactive: [1]

COc1ccccc1CN1CC[C@@]2(CCCN(C(=O)c3ccco3)C2)C1
inactive: [1]

O=C(Nc1ccccc1)N1CCCC2(CCNCC2)C1
inactive: [1]

COc1ccc(-c2nc3cnc(N4CCNCC4)nc3n(C3CC3)c2=O)cc1
inactive: [1]

c1ccc(Nc2ncnc3ccc(-c4ccc5c(c4)OCO5)cc23)cc1
inactive: [1]

O=c1c(-c2cc(F)cc(F)c2)nc2cnc(Oc3ccccc3)nc2n1C[C@H]1CCCO1
inactive: [1]

CN(C)c1ccc(-c2ccc3ncnc(NCc4ccccc4)c3c2)cc1
inactive: [1]

COc1ccc(Oc2ncc3nc(CCc4ccccc4)c(=O)n(C)c3n2)cc1
inactive: [1]

COc1ccccc1CNc1ncnc2ccc(-c3ccc(N(C)C)cc3)cc12
inactive: [1]

Cn1cccc1C(=O)N1CCC2(CC1)CN(C(c1ccccc1)c1ccccc1)C2
active: [1] 15800 nM

CC[C@@]12CCCN3CCc4c(n(c5ccccc45)C(=O)C1)[C@H]32
not listed: [3] | 7G8
inactive: all other assays above

Cc1cccc(CNc2cc(-c3cccc(NS(C)(=O)=O)c3)ncn2)c1
inactive: [1]

Cc1cccc(C)c1OC[C@H](C)N
inactive: [3]

CC(=O)OCC1=C(C(=O)O)N2C(=O)[C@@H](NC(=O)Cc3cccs3)[C@@H]2SC1
inactive: [1] | [3]

N[C@H](C(=O)N[C@@H]1C(=O)N2C(C(=O)O)=C(Cl)CS[C@@H]12)c1ccccc1
inactive: [1] | [3]

CC(C)(C)NC[C@H](O)c1cc(O)cc(O)c1
not listed: [1] | CP211
inactive: all other assays above

NC(=O)c1cc[n+](CC2=C(C(=O)O)N3C(=O)[C@@H](NC(=O)[C@H](c4ccccc4)S(=O)(=O)[O-])[C@@H]3SC2)cc1
active: 7G8 178 nM | ATS189 1580 nM | ATS95 3550 nM | CP237 1410 nM | CP305 2560 nM | CP335 1610 nM | DIV30 2280 nM | ECU 2000 nM | HB3 891 nM | P93_24 1260 nM | TAB113 1780 nM
inactive: [3] | [2]

O=C(O)CNC(=O)[C@@H](CS)Cc1ccccc1
inactive: [3]

C=CCc1ccccc1OC[C@H](O)CNC(C)C
inactive: [3]

O=C(C1CCCCC1)N1CC(=O)N2CCc3ccccc3[C@@H]2C1
inactive: [2]

CCn1cc(C(=O)O)c(=O)c2cc(F)c(N3CCN[C@@H](C)C3)c(F)c21
not listed: [1] | CP305 | CP335 | TAB113
inactive: all other assays above

CCCN(CCC)C(=O)[C@@H](CCC(=O)O)NC(=O)c1ccccc1
not listed: [1]
inactive: all other assays above

C[C@@H]1c2cccc(O)c2C(O)=C2C(=O)[C@@]3(O)C(O)=C(C(N)=O)C(=O)[C@@H](N(C)C)[C@@H]3[C@@H](O)[C@@H]21
inactive: [3] | [2] | CP211 | CP215 | CP217
active: 7G8 3980 nM | CP335 4260 nM

CC(C)(Oc1ccc([C@@H]2CC2(Cl)Cl)cc1)C(=O)O
inactive: [3]

CN(C)[C@@H]1C(=O)C(C(N)=O)=C(O)[C@]2(O)C(=O)C3=C(O)c4c(O)ccc(Cl)c4[C@H](O)[C@H]3C[C@@H]12
not listed: [1] | ATS95 | CP237 | CP335 | ECU | HB3 | P93_24 | 7G8
inactive: all other assays above

O=C(c1ccccc1)c1ccc2n1CC[C@H]2C(=O)O
not listed: [1]
inactive: all other assays above
